Values joined by “and” are separate entries in the source; they are usually repeats but may differ in a detail not shown here. Identical values can stand only once. Results filed as inconclusive are left out. Active and inactive are the calls of the source. Calls come from the whole dose curve; as a rule, active = well fitted inhibition curve with a large enough effect; inconclusive = small, poorly fitted or top-dose-only effect; inactive = flat fitted curve, though single readings scatter.
System: HaCat
Test: Cytotoxic Profiling of Annotated Libraries Using Quantitative High-Throughput Screening (AID 1296008); note: nearly all actives have a fitted effect of over 60% in size
Conditions: Five cell lines viability, CellTiter-Glo ATP luminescence, 48-72 h; max response: stronger effect = lower value
Summary of the method: (§1)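 Cytotoxicity was measured as CellTiter-Glo ATP luminescence, read after 10 min at room temperature. Compound treatment of the cells lasted 48 or 72 hr at 37 degrees Celsius in a qHTS format.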
% is set by controls: 0 for no effect and ±100 for the full control effect; potency is the fitted concentration of half-maximal effect.

Compound | max response | Potency | outcome
COc1ccc(-c2cc3nccn3c(Nc3ncccc3C(N)=O)n2)cc1OC | -23.8% (inactive) | – | –
Nc1nc(Cl)nc2c1ncn2[C@@H]1O[C@H](CO)[C@@H](O)[C@H]1F | – | 74.3 nM (active) | –
O=C1NC(=O)C(=Cc2ccc(-c3ccc(F)cc3O)o2)S1 | -35.3% (inactive) | – | –
CS(=O)(=O)c1ccc(C2=C(c3ccccc3)C(=O)OC2)cc1 | -5.92% (inactive) | – | inactive
C[C@@H](N)c1ccc(C(=O)Nc2ccnc3[nH]ccc23)cc1 | – | 18400 nM (active) | –
Cc1cc(OCCCS(C)(=O)=O)cc(C)c1-c1cccc(COc2ccc3c(c2)OC[C@H]3CC(=O)O)c1 | -16.3% (inactive) | – | –
O=C(CCCN1CCN(c2ccc(F)cc2)CC1)NC1c2ccccc2CSc2ccccc21 (centres undefined) | -5.32% (inactive) | – | –
Cc1csc(-c2nnc(Nc3ccc(Oc4ncccc4-c4ccnc(N)n4)cc3)c3ccccc23)c1 | – | 148 nM (active) | –
CN[C@@H](C)[C@H]1[C@H](O)C[C@@]2(C)[C@@H]3CC[C@H]4C(C)(C)[C@@H](NC)CC[C@@]45C[C@@]35CC[C@]12C | -3.67% (inactive) | – | inactive
CCC(C)SSc1ncc[nH]1 (centres undefined) | – | – | inactive
Cc1ccc(NC(=O)c2ccc(CN3CCN(C)CC3)cc2)cc1Nc1nc(-c2cccnc2)cs1 | -8.86% (inactive) | – | –
O=C(c1ccc(F)c(F)c1Nc1ccc(I)cc1F)N1CC(O)([C@H]2CCCCN2)C1 | – | 7430 nM (active) | –
COc1ccc(Cn2ccc3ccc(C(=O)NO)cc32)cc1 | -11.8% (inactive) | – | inactive
Cc1cccc(Nc2nc(N[C@@H]3CCCC[C@H]3N)ncc2C(N)=O)c1 | -5.8% (inactive) | – | –
Cc1cc(-c2ncc(CC(=O)Nc3ccc(-c4cnccn4)cn3)cc2C)ccn1 | -23.2% (inactive) and -10.9% (inactive) | – | –
CCC(=O)N1CCN(c2ccc(-n3c(=O)ccc4cnc5ccc(-c6cnc7ccccc7c6)cc5c43)cc2C(F)(F)F)CC1 | – | 1.05 µM (active) and 668 nM (active) | –
COc1nccc(-c2c(-c3ccc(F)cc3)ncn2C2CCC(O)CC2)n1 (centres undefined) | -10.4% (inactive) | – | inactive
CC(O)=C(C#N)C(=O)Nc1ccc(C(F)(F)F)cc1 | -27.6% (inactive) | – | –
CCNC(=O)c1noc(-c2cc(C(C)C)c(O)cc2O)c1-c1ccc(CN2CCOCC2)cc1 | – | 469 nM (active) and 41.1 nM (active) | –
Cn1cc(-c2ccc3nnc(Sc4ccc5ncccc5c4)n3n2)cn1 | 1.95% (inactive) | – | –
Fc1ccc(CNc2ncnc3ccc(F)cc23)cc1 | -29% (inactive) | – | –
C=CC(=O)Nc1cccc(Sc2nc(Nc3ccc(N4CCN(C)CC4)cc3)ncc2Cl)c1 | – | 5800 nM (active) | –
Cc1nc2c([nH]1)CCN(C(=O)c1ccc(NC(=O)c3ccccc3-c3ccccc3)cc1)c1ccccc1-2 | -0.498% (inactive) | – | inactive
COc1c(C)c2c(c(O)c1CC=C(C)CCC(=O)OCCN1CCOCC1)C(=O)OC2 | -7.64% (inactive) | – | –
COc1c(C)cnc(Cn2cnc3c(Cl)nc(N)nc32)c1C | – | 296 nM (active) | –
Cc1cnc(CNC(=O)c2c(=O)c3ccc(N4CCCN(C)CC4)nc3n3c2sc2ccccc23)cn1 | -24.1% (inactive) | – | –
C[C@H]1O[C@@H](n2cc(F)c(=O)[nH]c2=O)[C@H](O)[C@H]1O | -27.2% (inactive) | – | –

System: KB-3-1
Test: as above
Conditions: Five cell lines viability, CellTiter-Glo ATP luminescence, 48-72 h; max response: stronger effect = lower value
Summary of the method: as §1

Compound | max response | Potency | outcome
COc1ccc(-c2cc3nccn3c(Nc3ncccc3C(N)=O)n2)cc1OC | -9.74% (inactive) | – | –
CN1CC(=O)NC1=NC(=O)Nc1cccc(Cl)c1 | 5.76% (inactive) | – | –
CS(=O)(=O)c1ccc(C2=C(c3ccccc3)C(=O)OC2)cc1 | 20.7% (inactive) and -2.3% (inactive) and -12.9% (inactive) | – | –
Cc1ccc(C(=O)N(CCCN)[C@@H](c2oc3cc(Cl)ccc3c(=O)c2Cc2ccccc2)C(C)C)cc1 | – | 0.0008 µM (active) | –
COC(=O)Nc1ccc(-c2nc(N3CCOCC3)c3cnn(C4CCN(C(=O)OC)CC4)c3n2)cc1 | – | 1.48 µM (active) | –
CN[C@@H](C)[C@H]1[C@H](O)C[C@@]2(C)[C@@H]3CC[C@H]4C(C)(C)[C@@H](NC)CC[C@@]45C[C@@]35CC[C@]12C | 4.02% (inactive) | – | inactive
Cc1ccc(C(=O)N(CCCN)[C@@H](c2nc3cc(Cl)ccc3c(=O)n2Cc2ccccc2)C(C)C)cc1 | – | 0.0008 µM (active) | –
CCCCCCCCCCCCCC(=O)N[C@H](CO)[C@H](O)c1ccc([N+](=O)[O-])cc1 | 5.57% (inactive) | – | –
Cc1ccc(NC(=O)c2ccc(CN3CCN(C)CC3)cc2)cc1Nc1nc(-c2cccnc2)cs1 | -13.9% (inactive) | – | –
CN(C(Cc1ccc(OS(=O)(=O)c2cccc3cnccc23)cc1)C(=O)N1CCN(c2ccccc2)CC1)S(=O)(=O)c1cccc2cnccc12 (centres undefined) | -3.12% (inactive) | – | –
COc1ccc(Cn2ccc3ccc(C(=O)NO)cc32)cc1 | 8.71% (inactive) | – | inactive
COc1cc2nccc(Oc3ccc(NC(=O)Nc4cc(C)on4)c(Cl)c3)c2cc1OC | – | 18.7 µM (active) | –
CC[C@H](CC#N)OC(=O)N[C@@H](C)c1cccc(NC(=O)Nc2ccc(-c3cnco3)c(OC)c2)c1 | – | 1.32 µM (active) and 1.64 µM (active) | –
COc1nccc(-c2c(-c3ccc(F)cc3)ncn2C2CCC(O)CC2)n1 (centres undefined) | – | – | inactive
O=C(c1ccc(C=Cc2n[nH]c3ccccc23)cc1)N1CCNCC1 | – | 9.35 µM (active) | –
Cn1cc(-c2ccc3nnc(Sc4ccc5ncccc5c4)n3n2)cn1 | 3.63% (inactive) | – | –
CN(C)CCN(C)C(=O)c1ccc(NC(=O)Nc2ccc(-c3nc(N4CCOCC4)c4ccn(CC(F)(F)F)c4n3)cc2)cc1 | – | 0.0015 µM (active) | –
CC(C)n1c(C=C[C@H](O)C[C@H](O)CC(=O)O)c(-c2ccc(F)cc2)c2ccccc21 | – | 11.8 µM (active) | –
Cc1nc2c([nH]1)CCN(C(=O)c1ccc(NC(=O)c3ccccc3-c3ccccc3)cc1)c1ccccc1-2 | 0.364% (inactive) and -8.3% (inactive) | – | –
C[C@H]1O[C@@H](n2cc(F)c(=O)[nH]c2=O)[C@H](O)[C@H]1O | -15.3% (inactive) | – | –
